# Bioassay records deposited in PubChem BioAssay by several laboratories.
# Shn3 3UTR inh – Schnurri-3 reporter inhibition in Clone20 osteoblasts. Clone20 osteoblast Shn3 3'UTR firefly luciferase, 24 h. inhibition, % at 12.5 µM. hit rate 0.52% among 360,000;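 active means mean inhibition of at least 75% with every replicate also reaching 75%; inconclusive means mean inhibition at least 75% but some replicate below; inactive means mean inhibition below 75%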;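 further: 0% = median of neutral control wells and 100% = pilot-screen positive control compound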
# Gli-Sufu antag – Gli-Sufu pathway antagonism; AID 588413; inhibition, % at 5 µM; hit rate 0.74% among 340,000; Sufu-KO-LIGHT fibroblasts, Gli luciferase reporter luminescence;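 active means inhibition above about 55%, limit read from the data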;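 further: 0% = DMSO-treated cells and 100% = wells with medium but no cells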
# Jurkat NFkB inh – inhibitors of the PMA/ionomycin-induced NF-kB reporter in Jurkat cells. hit rate 0.53% among 330,000. inhibition, % at 4 µM. AID 435003. PMA/ionomycin-induced NF-kB luciferase reporter, luminescence; in the data active means inhibition above about 50%
# Mdm2-MdmX inh – inhibitors of human Mdm2/MdmX interaction; O15151+Q00987; SaOS-2 split-luciferase Mdm2/MdmX complementation, luminescence; hit rate 3% among 330,000; inhibition, % at 8 µM;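 active means inhibition of at least 50% at 8 µM in the primary screen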
# 697 NFkB inh – lowers PMA/ionomycin-induced NF-kB signal in 697 B cells | hit rate 0.33% among 330,000 | 697 B-cell NF-kB luciferase reporter, 16 h | inhibition, % at 4 µM | AID 435022; in the data active means inhibition above about 35%
# Mdm2-MdmX conf – confirmation of human Mdm2/MdmX interaction inhibitors. shares compounds with Mdm2-MdmX inh. Mdm2-MdmX binding, luminescent assay. inhibition, % at 8 µM. hit rate 55% among 10,000. AID 489028; in the data active means inhibition above about 40%
# FLuc counter – inhibits full-length luciferase, flagging false Mdm2/MdmX hits; shares compounds with Mdm2-MdmX inh; SaOS-2 full-length luciferase counterscreen, luminescence; inhibition, % at 8 µM; hit rate 77% among 6,200; AID 504607;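 active means mean inhibition at 8 µM reaching about 37%, which flags the compound as non-specific, limit read from the data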;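 further: p53-null SaOS-2 cells with luciferase driven by a doxycycline-inducible promoter; compound on cells about two nights before reading with doxycycline added after day one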
# Numbers without * were called inactive; ? = inconclusive; . = no result given. A selection: hits, their analogues and other compounds. The true share with any hit is near 3.8%.
SMILES,Shn3 3UTR inh,Gli-Sufu antag,Jurkat NFkB inh,Mdm2-MdmX inh,697 NFkB inh,Mdm2-MdmX conf,FLuc counter
CCN1CCN(CCNC(=O)C2CCCN(Cc3nc(-c4cccc(Cl)c4)oc3C)C2)CC1 (stereo not given),28.1,19.4,8.5,62.9*,-17.7,31.9,.
Cc1ccc(C2=NCCn3nc4cc([N+](=O)[O-])ccc4c32)cc1,-1.5,5.0,0.2,11.4,-9.2,.,.
COc1ccc(N(CC(=O)NCc2ccc(C)cc2)S(=O)(=O)c2c(C)noc2C)cc1,0.5,6.1,1.9,-4.0,4.4,.,.
Cc1ccccc1OCCNc1cc(N2CC(C)NC(C)C2)ccc1[N+](=O)[O-] (stereo not given),-4.0,24.3,9.2,80.5*,13.2,30.1,.
CC(=O)c1ccccc1OCCCCN1CCCCC1,-20.4,11.2,-9.5,3.2,5.7,.,.
O=C(CNc1cccc2ccccc12)N/N=C/c1ccc([N+](=O)[O-])o1,14.6,-6.9,24.2,50.6*,3.0,20.4,.
O=C(COC(=O)c1ccc(O)cc1)NC1CCCCCCC1,4.4,.,.,.,.,.,.
O=C(NCCCN1CCCC1=O)c1cccc(S(=O)(=O)N2CCN(c3ccccc3)CC2)c1,17.1,-2.8,21.5,12.6,6.0,.,.
CCN1/C(=C/c2cc[n+](CCCS(=O)(=O)[O-])c3ccccc23)Sc2ccccc21,4.7,2.2,0.8,6.4,14.1,.,.
COc1cc(CNCCc2ccccc2)cc(Cl)c1OCc1ccccc1,82.2,11.8,4.1,77.9*,8.5,37.9,.
CC(=O)O[C@H]1[C@H](O)[C@H](Oc2c(O)c(C)c3c4c2[C@@H](C)CC[C@@H]4[C@@H](C)C[C@H]3C=C(C)C)O[C@@H](C)[C@H]1O,4.3,44.2,1.7,73.8*,-2.9,-4.8,.
CN(c1ncnc(N)c1[N+](=O)[O-])C1CCS(=O)(=O)C1 (stereo not given),10.8,-19.5,8.2,51.1*,5.8,43.6*,39.6*
COc1ccc(C(=O)O/N=C(\N)c2ccccc2Cl)cc1OC,-43.8,-7.8,-19.8,85.9*,-46.5,44.0*,112.2*
O=c1cc(O)c2sc(Nc3ccc(F)c(Cl)c3)nc2[nH]1,-1.4,-3.4,0.5,60.2*,5.3,45.4*,63.5*
O=C(CCS(=O)(=O)Cc1ccccc1)Nc1nc2c(s1)CCCC2,-8.0,-5.0,7.7,56.0*,-12.6,63.0*,61.0*
CCC(=O)Nc1cccc(C(=O)/C=C/c2ccccc2)c1,-35.9,-16.0,-23.8,95.3*,-21.9,31.4,34.4
O=C(N/N=C/c1c(-c2ccccc2)[nH]c2ccccc12)c1cccnc1,-49.6,-32.8,-13.3,52.2*,1.1,53.0*,68.5*
CCCn1c(=O)c(C(=O)NCC2CCCO2)c(O)c2ccccc21 (stereo not given),-23.3,-1.3,-3.2,67.5*,-6.6,11.3,.
Cc1ccccc1Cn1c(=O)n(CCCC(=O)NCc2ccco2)c(=O)c2sccc21,3.7,2.6,2.3,26.5,3.6,.,.
COc1ccc(S(=O)(=O)N2CCN(C(=O)c3cc(-c4ccc(C)cc4)n[nH]3)CC2)cc1,-4.6,-6.4,11.2,11.6,7.6,.,.
CCN1CCN(CCNC(=O)c2ccc(/C=C3/Sc4ccccc4N(Cc4cccc(Cl)c4)C3=O)cc2)CC1,2.4,1.4,-12.4,96.5*,-10.7,81.2*,57.8*
COc1cccc(OC)c1C(=O)N1CCNCC1,-9.0,-5.8,5.7,20.3,5.3,.,.
Cc1nc(N2CCc3ccccc3C2)[nH]c(=O)c1Cc1ccccc1,8.9,-7.6,-20.8,-5.4,-19.5,.,.
CCOc1ccc(-c2nnc(-c3ccccc3)n2-c2ccccc2)cc1,-18.8,-7.5,-6.4,-18.0,-61.2,.,.
Cc1ccc(NC(=O)Nc2cc(C(F)(F)F)c[nH]c2=O)cc1,22.8,-14.5,-0.5,58.0*,23.2,44.5*,72.0*
SMILES,Shn3 3UTR inh,Gli-Sufu antag,Jurkat NFkB inh,Mdm2-MdmX inh,697 NFkB inh,Mdm2-MdmX conf,FLuc counter
CC(=O)Nc1nonc1-c1nc2ccccc2n1Cc1nnc(C)o1,2.2,3.6,-11.1,19.5,2.3,.,.
COC(=O)c1nccnc1N,-8.4,-9.1,.,.,.,.,.
O=C(CNC(=O)c1ccccc1F)N/N=C/c1ccc2c(c1)OCO2,-61.9,-28.6,-18.8,-30.6,-22.2,.,.
COc1ccccc1C(=O)Nc1c(C(=O)N(CCN(C)C)Cc2ccco2)oc2ccccc12,4.7,23.4,2.0,62.3*,13.8,27.0,.
CC(C)NC(=O)c1cc(C2CCCCN2S(=O)(=O)c2cccs2)on1 (stereo not given),8.0,.,.,.,.,.,.
O=C(Nc1c(F)cccc1F)c1cnc(N2CCN(c3ccccn3)CC2)c2ccccc12,43.3,10.9,20.5,56.7*,16.5,32.2,.
C=CCN1C(=O)C(CC(=O)Nc2ccc(OCCC)cc2)N(CCCN2CCN(Cc3ccccc3)CC2)C1=S (stereo not given),43.3,6.8,0.2,79.7*,7.7,37.5,75.2*
CCOC(=O)/C=c1\s/c(=C\c2ccc(-c3ccccc3)cc2)c(=O)n1CC(=O)NCc1ccc2c(c1)OCO2,-0.1,-6.4,6.6,83.8*,-7.1,9.3,.
CN(Cc1nc2ccccc2c(=O)[nH]1)C(=O)c1cc(C2CC2)nn1-c1ccccc1,-18.8,-4.0,-16.9,18.0,-15.1,.,.
C=Cc1ccc(Cn2c(C)c(C(=O)NCc3ccc4c(c3)OCCO4)sc2=O)cc1,3.3,.,.,.,.,.,.
FC(F)(F)c1ccc(C2[C@H]3CN(Cc4ccc(-c5ccccc5)cc4)[C@H](c4ccccc4)C34CC2(c2cccnc2)C4)cc1 (stereo not given in full),.,11.2,8.4,53.5*,-3.7,38.3,58.5*
O=C(/C=C/c1ccco1)Nc1nc(-c2ccccc2)cs1,-28.6,-19.5,-52.5,-40.1,-75.1,.,.
Cc1ccc(Cn2c(C(C)Nc3nc(-c4ccc(F)cc4)cs3)nc3cc(C(F)(F)F)ccc32)cc1 (stereo not given),17.0,-29.3,7.6,50.3*,5.6,-0.7,.
O=c1nc2cccc3c2=c(/c1=C(\O)c1ccccc1)c1ccccc1c3=O,7.8,0.1,8.8,51.7*,17.5,27.9,.
COc1cc(C(=O)N2CCCCCCC2)ccc1OC1CCN(C(C)=O)CC1,-17.0,-2.9,-6.6,13.3,-44.4,.,.
O=C(NC1CCCCC1)c1sc(=S)n2c1[nH]c(=O)c1ccccc12,-4.5,2.3,-19.4,70.5*,-28.1,21.2,.
CC(=O)CC1OC(=O)C(Br)=C1NCc1ccccc1 (stereo not given),9.6,10.3,39.2,66.9*,-33.3,47.5*,4.6
CCN(CC(=O)NC1CCS(=O)(=O)C1)C(=O)/C=C/c1cccs1 (stereo not given),-7.0,-5.0,6.9,-15.2,9.7,.,.
C/C=C(\C)C(=O)NCCN1C2=NC[C@H](Cc3ccccc3)N2C[C@H]1Cc1ccc(O)cc1,1.8,1.7,-1.5,15.1,17.5,.,.
Cc1ccc([N+](=O)[O-])c2cccnc12,-3.4,6.1,0.2,14.6,7.4,.,.
COc1cc(NC(=O)CCC(=O)N2CCN(S(=O)(=O)c3ccc(C)cc3)CC2)cc(OC)c1,12.0,11.1,.,.,.,.,.
COc1ccc(Cl)cc1C(=O)NNC(=O)c1csc(N2CCOCC2)n1,10.2,8.0,-5.0,1.4,12.7,.,.
